Screening data: PubChem, The Scripps Research Institute Molecular Screening Center
ssDAF-12 act: S. stercoralis DAF-12 nuclear receptor activators, primary screen, cell-based, luminescence, HEK293, GRIP1 co-expression, lit1-tk-luc; 370,000 tested, 1% active; Nuclear hormone receptor DAF-12 (Strongyloides stercoralis); activation, % at 6.8 µM; AID 652126, 2013; HEK293 ssDAF-12/GRIP1 lit1-tk-luc reporter; % of 3 µM dafachronic acid response;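 active means activation above the mean over all tested compounds plus 3 SD, cut at about 0.9% in these data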;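 further: 0% = DMSO-only wells and 100% = 3 µM delta7-dafachronic acid wells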
DAX1 inh-1: DAX1 (NR0B1) inhibitors, primary screen, cell-based, HEK293, Gal4-DAX1, luciferase luminescence; Nuclear receptor subfamily 0 group B member 1 (Homo sapiens), P51843; HEK293 Gal4-DAX1 luciferase reporter; inhibition, % at 6.75 µM; 340,000 tested, 0.99% active; AID 504766, 2011;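 active means inhibition above the mean over all tested compounds plus 3 SD, cut at about 4.2% in these data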;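 further: 0% = DAX1-transfected cells with DMSO and 100% = empty-vector control cells with DMSO; inhibition shows as a rise in luminescence from relieved DAX1 repression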
Target sequence (P51843 207-470 limits assumed): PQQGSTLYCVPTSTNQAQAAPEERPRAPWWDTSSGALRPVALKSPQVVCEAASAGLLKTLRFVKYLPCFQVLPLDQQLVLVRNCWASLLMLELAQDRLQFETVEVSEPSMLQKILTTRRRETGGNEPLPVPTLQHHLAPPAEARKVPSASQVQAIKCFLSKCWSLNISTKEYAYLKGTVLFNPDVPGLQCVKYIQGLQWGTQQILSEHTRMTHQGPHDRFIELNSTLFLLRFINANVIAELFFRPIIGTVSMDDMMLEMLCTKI
SMARCA2 activ: SMARCA2 (BRM) function activators, primary screen, cell-based, luminescence, high throughput; MG213 cells, MMTV-luciferase reporter, dexamethasone, overnight; activation, % at 9.1 µM; 370,000 tested, 1% active; AID 652017, 2013; in the data active means activation above about 7.8%;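 further: 0% = vehicle wells and 100% = reference activator wells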
hgDAF12 agonist: H. glycines DAF-12 receptor agonists, primary screen, cell-based, luminescence, HEK293, GAL4 fusion, UAS-luciferase; 370,000 tested, 1.8% active; Nuclear hormone receptor DAF-12 (Heterodera glycines), GAL4 fusion; HEK293 GAL4-hgDAF12 UAS-luciferase reporter, agonist luminescence; normalized to butyrate control; activation, % at 6.8 µM;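 active means activation above a cutoff set at the mean of all screened compounds plus 3 SD, cut at about 10% in these data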;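 further: 0% = DMSO wells and 100% = sodium butyrate wells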
DAX1 inh-2: DAX1 (NR0B1) inhibitors on StAR promoter, primary screen, cell-based, luminescence, SF-1 (NR5A1), full-length DAX-1 | HEK293T StAR-luciferase reporter, SF-1/DAX-1 repression relief | inhibition, % at 6.8 µM | 370,000 tested, 1.1% active | AID 652010, 2013;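 active means inhibition above the mean over all tested compounds plus 3 SD, cut at about 3.6% in these data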;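 further: 0% = DAX-1 cells with DMSO and 100% = cells lacking DAX-1 with DMSO; higher inhibition means more luminescence from relief of DAX-1 repression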
hcDAF12 agonist: H. contortus DAF-12 nuclear receptor activators, primary screen, cell-based, luminescence, HEK293, lit1-tk-luc reporter; 370,000 tested, 1.4% active; HEK293 hcDAF-12 lit1-tk-luc reporter; 0% DMSO, 100% Δ7-dafachronic acid; activation, % at 6.8 µM;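 active means activation above the mean of all tested compounds plus 3 SD, cut at about 5.5% in these data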;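 further: 100% = response to 3 µM Δ7-dafachronic acid high control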
An asterisk follows results filed as active; x = not tested or not shown. Compounds with a hit are over-represented: about 4.8% of the library has one in this group of screens.

SMILES	ssDAF-12 act	DAX1 inh-1	SMARCA2 activ	hgDAF12 agonist	DAX1 inh-2	hcDAF12 agonist
CCCOc1ccc(-c2cc3onc(-c4ccccc4)c3c(=O)n2C)cc1	-0.7	0.8	5.8	5.4	2.4	2.7
CCOCCCNC(=O)c1ccc2c(c1)N=C(CC)c1cc(Br)ccc1S2	-0.5	-2.0	-0.2	-7.2	4.2*	-1.1
CCOc1cc(N2CCOCC2)c(OCC)cc1NC(=O)c1ccc2ccccc2n1	0.9*	-0.5	-2.1	5.7	1.6	3.2
COc1cc(/C=N/NC(=O)COc2ccc(C)cc2)ccc1OC(=O)c1cccs1	0.9*	-1.8	-0.8	4.4	0.2	0.8
COc1ccc(CCNC(=O)c2cc3cc(F)ccc3nc2C)cc1OC	-1.5	0.2	-3.9	-1.9	-0.2	-0.5
COc1cccc(C(=O)NCC(=O)OCC(=O)NC2CCCCC2)c1	1.3*	0.9	0.3	-0.6	0.4	-0.5
Cc1cc(C)c(S(=O)(=O)Nc2nnc(CC(C)C)s2)c(C)c1	-1.0	4.4*	0.1	1.5	-0.1	-2.2
COCCNC(=O)/C(C#N)=C/c1ccc(SC)cc1	-1.2	x	7.5	3.8	-0.4	-2.0
O=S(=O)(c1ccc(F)cc1)N1CCN(c2ccccn2)CC1	1.6*	-0.2	-0.1	0.9	-0.2	3.5
O=C(N/N=C/c1ccccn1)c1ccc(NC(=O)c2cccc([N+](=O)[O-])c2)cc1	-1.6	x	1.2	2.2	-1.4	-2.5
CN1CCN(c2ccc(NC(=O)COc3cccc4ccccc34)cc2)CC1	-0.5	-0.3	-2.3	1.9	-0.6	3.3
CN(C)S(=O)(=O)c1ccc(/C(O)=C2/C(=O)C(=O)N(CCCN3CCOCC3)C2c2ccncc2)cc1 (stereo not given)	-1.7	5.1*	-3.6	0.5	0.5	0.8
O=C(CCc1ccccc1)NNC(=O)c1ccccc1Br	-1.1	5.0*	-1.8	-4.2	-0.7	-1.9
c1ccc(-c2nnc3n2N=C(c2ccc4c(c2)OCO4)CS3)nc1	-1.1	-0.6	-1.4	1.1	-1.2	0.6
Cc1ccc(/C=C/C(=O)Nc2cccnc2)o1	1.0*	1.3	-0.7	1.5	0.2	1.0
Cn1nc(C(=O)OCC(=O)Nc2ccccc2[N+](=O)[O-])c2ccccc2c1=O	1.0*	-0.1	-2.2	0.0	-0.3	2.2
CC(C)CN1CCC(=O)N([C@H](COc2ccccc2)Cc2ccccc2)CC1	-1.2	0.2	0.6	-0.4	-0.2	-1.4
C/C(=N/NC(=O)c1sc(NS(=O)(=O)c2ccccc2)nc1C)c1ccccc1	-1.4	5.6*	-1.2	0.2	-0.1	-1.1
CCc1ccc(-c2ccc(C(=O)O)cc2)nc1	0.0	0.3	7.8*	6.3	0.9	3.9
CCN1C[C@@H]2[C@@H]3C(=O)N(C)C(=O)[C@@H]3[C@](CC)(C1=O)N2C(=O)c1ccc(F)cc1	-0.4	4.6*	0.4	1.6	0.8	0.7
COCCNc1ccc(N2C(=O)C3CCCCC3C2=O)cc1[N+](=O)[O-] (stereo not given)	-1.5	4.6*	-0.4	3.2	0.2	-1.9
CS(=O)(=O)c1ccc(Cl)c(NC(=O)Cc2c(F)cccc2Cl)c1	-0.3	-1.1	-3.2	-1.6	0.3	5.6*
O=C(NCCOc1ccccc1)C1CCCCC1	-1.3	0.6	-0.1	6.4	4.1*	0.7
Cc1cccc(Nc2nc(N)nc(CSc3nccn3C)n2)c1	-0.6	0.6	6.9	6.2	1.1	1.4
NC(=O)NC(=O)COC(=O)c1ccc2noc(-c3ccccc3)c2c1	-0.3	-0.8	-0.6	12.2*	1.2	2.1
SMILES	ssDAF-12 act	DAX1 inh-1	SMARCA2 activ	hgDAF12 agonist	DAX1 inh-2	hcDAF12 agonist
CC(=O)N1CCN(c2nnc(-c3ccc(C)cc3)c3ccccc23)CC1	1.1*	0.2	-2.4	-2.3	-0.6	0.5
COc1ccc(-c2nnc(SCc3csc(N)n3)n2C)cc1	-0.9	0.7	-0.8	-0.8	-0.8	-0.5
COc1ccccc1/C=C1/SC(=O)N(CCC(=O)Nc2ccc(S(=O)(=O)Nc3nccs3)cc2)C1=O	-1.7	0.1	0.4	0.4	1.1	-1.6
CCCCn1c(N)c(N(CCOC)C(=O)c2ccc(Br)o2)c(=O)[nH]c1=O	-0.4	-0.9	-3.2	2.6	-0.2	-0.8
CC(=O)C(Sc1nn(C)c(=S)s1)C(=O)Nc1ccccc1 (stereo not given)	1.0*	1.1	1.4	6.5	2.0	1.9
COc1ccc(-c2nc3ncccn3c2Br)cc1	0.5	10.0*	4.1	10.7*	1.7	2.7
O=C(O)CNC(=O)/C=C/c1ccc(Cl)cc1Cl	-1.0	-1.7	4.9	2.8	-0.1	-0.4
Cc1ccc(Nc2nc(CSc3nnc(-c4ccc(F)cc4)n3C)cs2)cc1	-0.8	-0.4	0.8	10.9*	1.5	3.7
Brc1ccc(-c2nc(-c3ccncc3)no2)o1	-1.6	-0.2	5.2	0.1	0.6	-1.7
O=C(CCC(=O)N1CCOc2ccccc21)NCCCN1CCCCC1	-1.2	-0.2	-3.9	0.8	0.8	-0.5
C/C(N)=C(/C#N)C(=O)COC(=O)C1Cc2ccccc2CN1S(C)(=O)=O (stereo not given)	-1.4	0.6	-2.9	0.4	-1.0	-1.9
O=C(NC1CCCC1)c1ccccc1OCc1ccccc1	-2.1	-1.1	1.2	0.7	-0.5	-1.0
COc1ccc(/C=C/C(=O)Nc2ccc(-n3nncc3-c3ccccc3)cc2)cc1OC	-1.9	-2.4	-3.1	-4.6	-1.5	-4.7
Nc1ccc(O)c2c1C(=O)c1ccccc1C2=O	-0.8	4.4*	3.2	2.8	0.7	0.9
CCn1c(C(=O)OC)cc2c1ccn2-c1ccc(F)cc1	0.1	2.4	-0.4	13.2*	0.7	1.8
O=C(NNC(=O)c1cccs1)c1ccc(Cl)cc1	-1.5	2.0	0.8	1.4	0.3	0.5
Cn1cnnc1SCC(=O)Nc1ccccc1C(=O)NC1CCCC1	-0.4	0.7	-0.4	1.2	0.1	-1.2
